According to PubChem BioAssay (Tox21):
“And” between values parts separate entries of the source, which are not always exact repeats. Equal entries are not always repeated. Records with an inconclusive call do not appear. The source made the active and inactive calls. The call rests on the fitted dose curve; in most records, active means well fitted curve in the direction sought with a large enough effect in the repeat runs; inconclusive means weak or mixed curves; inactive means no such curve, though single readings can be large; an effect the other way counts as inactive or inconclusive.

System: not listed separately
Experiment: qHTS assay to identify small molecule antagonists of the constitutive androstane receptor (CAR) signaling pathway - cell viability counter screen (AID 1224837); further: nearly all actives have a fitted effect of over 45% in size
Settings: HepG2-CYP2B6-hCAR viability, CellTiter-Fluor, 23 h, co-treated with 50 nM CITCO; series mostly up to 92.4 µM; activity change, negative = cytotoxicity: at the top concentration
Summary of the method: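 Read-out: CellTiter-Fluor fluorescence after 23 hr at 37 C/5% CO2. Cells: HepG2 double-stable for hCAR and CYP2B6-2.2kb. Compounds tested at 15 concentrations in the presence of CITCO, final concentration 50 nM.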
On the % scale 0 is the no-effect control and ±100 the full control effect; potency means the concentration at half of the fitted maximal effect.

SMILES	activity change, negative = cytotoxicity	Potency
CC(C)OC(=O)C(O)(c1ccc(Cl)cc1)c1ccc(Cl)cc1	-17.2% (inactive)	–
CCCCCCCCCCCCCCCC[N+](C)(C)C	–	54.5 µM (active)
O=C(CBr)c1ccc(O)cc1	4.69% (inactive)	–
CN(C)C(=S)S	–	27.9 µM (active) and 7.64 µM (active) and 27.3 µM (active)
O=C(CCCN1CCC2(CC1)C(=O)NCN2c1ccccc1)c1ccc(F)cc1	–	3.35 µM (active)
Cc1cc(SCc2sc(-c3ccc(C(F)(F)F)c(F)c3)nc2C)ccc1OCC(=O)O	1.44% (inactive)	–
CC1CCC(C(C)C)C(OC(=O)c2ccccc2N)C1 (centres undefined)	-8.76% (inactive)	–
Clc1ccc(COC(Cn2ccnc2)c2ccc(Cl)cc2Cl)cc1 (centres undefined)	–	40.4 µM (active) and 43.1 µM (active) and 26.6 µM (active)
CC[C@H](C)[C@H]1O[C@]2(C=C[C@@H]1C)C[C@@H]1C[C@@H](C/C=C(\C)[C@@H](O[C@H]3C[C@H](OC)[C@@H](O[C@H]4C[C@H](OC)[C@@H](O)[C@H](C)O4)[C@H](C)O3)[C@@H](C)/C=C/C=C3\CO[C@@H]4[C@H](O)C(C)=C[C@@H](C(=O)O1)[C@]34O)O2	–	32.2 µM (active)
Clc1ccc(CO/N=C(\Cn2ccnc2)c2ccc(Cl)cc2Cl)c(Cl)c1	-24.2% [at 42.5 µM] (inactive)	–
O=C(O)c1cc[c]([Hg][Cl])cc1	–	54.5 µM (active)
CCCCCCCCCCCCCCC(Br)C(=O)O (centres undefined)	4.14% (inactive)	–
c1ccc(Nc2ccc3ccccc3c2)cc1	–	inactive
C[CH2][Hg][N]1C(=O)C2C(C1=O)C1(Cl)C(Cl)=C(Cl)C2(Cl)C1(Cl)Cl (centres undefined)	–	13 µM (active)
NC(=O)c1ccc(N)nc1	0.368% (inactive)	–
C=CC(=O)OCCCCOC(=O)C=C	–	61.1 µM (active)
COc1cccc2c1C(=O)c1c(O)c3c(c(O)c1C2=O)C[C@@](O)(C(=O)CO)CC3OC1CC(N2CCOC(OC)C2)C(O)C(C)O1 (some centres undefined)	–	0.106 µM (active)
O=C(CCl)Nc1ccccc1	–	48.6 µM (active)
O=CC(Br)(Br)Br	–	27.2 µM (active)

Target: Nuclear receptor subfamily 1 group I member 3 (Homo sapiens) (UniProt Q14994)
Experiment: qHTS assay to identify small molecule antagonists of the constitutive androstane receptor (CAR) signaling pathway (AID 1224838);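 further: HepG2 cells stably expressing hCAR with CYP2B6 luciferase reporter stimulated by CITCO; nearly all actives have a fitted effect of over 40% in size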
Settings: HepG2-CYP2B6-hCAR luciferase, CITCO-stimulated, 24 h; series mostly up to 92.4 µM; activity, negative = inhibition: at the top concentration
Summary of the method: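 Read-out: ONE-Glo luciferase luminescence after 30 min at room temperature. HepG2-CYP2B6-hCAR double-stable cells, compounds in 15-point titration plus 50 nM CITCO final, 24 h at 37 C/5% CO2.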

Nuclear receptor subfamily 1 group I member 3 (Homo sapiens), sequence (Q14994 whole entry, looked up): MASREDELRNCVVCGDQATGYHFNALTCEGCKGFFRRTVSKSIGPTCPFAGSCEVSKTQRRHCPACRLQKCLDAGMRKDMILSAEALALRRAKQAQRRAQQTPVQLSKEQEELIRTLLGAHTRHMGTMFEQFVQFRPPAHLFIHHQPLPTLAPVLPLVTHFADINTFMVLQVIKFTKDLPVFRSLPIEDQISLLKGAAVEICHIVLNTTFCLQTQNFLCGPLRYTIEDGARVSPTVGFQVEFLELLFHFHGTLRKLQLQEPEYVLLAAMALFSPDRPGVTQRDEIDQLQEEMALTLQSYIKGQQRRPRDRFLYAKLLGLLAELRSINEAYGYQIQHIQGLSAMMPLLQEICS

SMILES	activity, negative = inhibition	Potency
CC1(c2ccc(Oc3ccccc3)cc2)OC(=O)N(Nc2ccccc2)C1=O (centres undefined)	-18.3% (inactive)	–
CC(C)OC(=O)C(O)(c1ccc(Cl)cc1)c1ccc(Cl)cc1	32.4% (inactive)	–
CCCOCC(=Nc1ccc(Cl)cc1C(F)(F)F)n1ccnc1	29.3% (inactive)	–
CC(C)(C)C(O)/C(=C\c1ccc(Cl)cc1Cl)n1cncn1 (centres undefined)	106% (inactive)	–
CCc1nn(C)c(C(=O)NCc2ccc(C(C)(C)C)cc2)c1Cl	-16.7% (inactive)	–
CCCCCCCCc1ccc(O)cc1	85.1% (inactive)	–
Cc1cc(SCc2sc(-c3ccc(C(F)(F)F)c(F)c3)nc2C)ccc1OCC(=O)O	47.7% (inactive)	–
CC1CCC(C(C)C)C(OC(=O)c2ccccc2N)C1 (centres undefined)	21.9% (inactive)	–
N#Cc1c(-c2ccc(Cl)cc2)[nH]c(C(F)(F)F)c1Br	–	0.969 µM (active)
CC[C@H](C)[C@H]1O[C@]2(C=C[C@@H]1C)C[C@@H]1C[C@@H](C/C=C(\C)[C@@H](O[C@H]3C[C@H](OC)[C@@H](O[C@H]4C[C@H](OC)[C@@H](O)[C@H](C)O4)[C@H](C)O3)[C@@H](C)/C=C/C=C3\CO[C@@H]4[C@H](O)C(C)=C[C@@H](C(=O)O1)[C@]34O)O2	–	40.5 µM (active)
CCCCCCCCCCCCCCC(Br)C(=O)O (centres undefined)	38.1% (inactive)	–
NC(=O)c1ccc(N)nc1	22.1% (inactive)	–
COc1cccc2c1C(=O)c1c(O)c3c(c(O)c1C2=O)C[C@@](O)(C(=O)CO)CC3OC1CC(N2CCOC(OC)C2)C(O)C(C)O1 (some centres undefined)	–	0.0298 µM (active)
O=C(CCl)Nc1ccccc1	–	54.5 µM (active)
O=CC(Br)(Br)Br	–	30.5 µM (active)
